# Test results reported in PubChem BioAssay (NCATS).
# Inconclusive results are not listed. Active and inactive are the calls of the source. Calls follow the shape of the dose curve; as a rule, active = well fitted inhibition curve with a large enough effect in the repeat runs; inconclusive = weak or mixed curves; inactive = no such curve, though single readings can be large or run the other way.
# Target: Cytochrome P450 2C9 (Homo sapiens) (UniProt P11712)
# Test: Cytochrome P450 family 2 subfamily C member 9 (CYP2C9) small molecule antagonists: luciferase biochemical (cell-free) qHTS assay (AID 1645842); also: nearly all actives have a fitted effect of over 55% in size
# Details: P450-Glo CYP2C9 enzyme assay, luciferin luminescence; series mostly up to 57.4 µM
# Description: National Center for Advancing Translational Sciences [NCATS] Assay Overview: Cytochrome P450 (CYP) enzymes are membrane-bound hemeproteins that play a key role in metabolism of drugs and xenobiotics. Assaying the effect of chemicals on CYP isozymes is useful to minimize the adverse drug reactions and toxicities in drug development process. Chemical compounds were tested for their effect on CYP enzyme activities by using P450-Glo (TM) screening systems (Promega Corporation, Madison, WI). These systems provide a luminescent method containing proluciferin substrates and are converted to luciferin products by CYP isozymes. The luciferin products formed are detected with a luciferin detection reagent, and the amount of light produced is proportional to CYP activity. P450-Glo (TM) CYP2C9 screening system (Catalog. No. V9790) was used to detect the compounds that interfere in CYP2C9 activity.
# Assay Protocol Summary: Two ul of enzyme-substrate mix supplemented with 0.4% Bovine Serum Albumin was dispensed into medium binding white/solid 1536-well plates (Greiner Bio-One North America Inc., Monroe, NC) using a Flying Reagent Dispenser (FRD, Aurora Discovery, San Diego, CA). […] The assay plates were incubated at room temperature for 10 min. Then 2 ul of NADPH regeneration solution was added to each well of the assay plates using an FRD and incubated at 37C for 1 h. The reaction was stopped by adding 4 ul of detection reagent using an FRD and after 20 min incubation at room temperature, the luminescence signal was measured using a ViewLux plate reader (Perkin Elmer, Shelton, CT). Data were expressed as relative luminescence units.
# Potency is read from the fitted curve at half-maximal effect.
# Sequence of Cytochrome P450 2C9 (Homo sapiens) (P11712 whole entry, looked up): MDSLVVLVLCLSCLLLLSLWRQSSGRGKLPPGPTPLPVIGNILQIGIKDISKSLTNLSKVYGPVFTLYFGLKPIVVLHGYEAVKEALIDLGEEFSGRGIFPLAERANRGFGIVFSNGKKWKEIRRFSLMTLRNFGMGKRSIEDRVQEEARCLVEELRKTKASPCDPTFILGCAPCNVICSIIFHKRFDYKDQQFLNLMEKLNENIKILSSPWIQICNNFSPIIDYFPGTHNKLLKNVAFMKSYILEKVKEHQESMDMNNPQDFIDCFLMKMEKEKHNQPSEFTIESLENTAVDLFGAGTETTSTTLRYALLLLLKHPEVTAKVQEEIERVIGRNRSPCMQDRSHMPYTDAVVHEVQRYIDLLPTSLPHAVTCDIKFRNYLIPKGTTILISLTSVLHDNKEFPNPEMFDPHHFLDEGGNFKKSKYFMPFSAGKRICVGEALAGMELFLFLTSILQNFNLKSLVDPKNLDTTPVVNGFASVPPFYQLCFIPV
row,Compound,Potency
1,CS(=O)(=O)c1ccc(-c2cn3ccccc3n2)cc1,13.8 µM (active)
2,C[C@@H](C(=O)O)c1ccc(-c2ccccc2)c(F)c1,inactive
3,COc1cc(N2CCN(C)CC2)ccc1Nc1nccc(-c2cn(C)c3cnccc23)n1,inactive
4,CN(C)CC(=O)Nc1ccc2[nH]c(=O)c3ccccc3c2c1,13.5 µM (active)
5,CC(C)c1ccc(NC(=O)C(c2ccccc2)N(C)C(=O)Cc2c[nH]c3ccccc23)cc1 (stereo not given),2.39 µM (active)
6,Cn1nccc1Nc1nccc(-c2ccn([C@H](CO)c3ccc(Cl)c(F)c3)c(=O)c2)n1,19 µM (active)
7,CNCc1ccc(C)c(NC(=O)c2ccc(Nc3nc(-c4ccccc4)c4ccccc4n3)cc2)c1,inactive
8,CCCCCCCC[N+](C)(C)CCCCCCCC,inactive
9,COc1ccc(Cl)cc1[C@@]1(F)C(=O)Nc2cc(C(F)(F)F)ccc21,6.01 µM (active)
10,COc1ccc(-c2cc(C(O)C3CCCCN3)c3ccccc3n2)cc1 (stereo not given),10.7 µM (active)
11,CN1CCN(C(=O)c2ccc(Nc3nccc(-c4cccs4)n3)cc2Cl)CC1,0.674 µM (active)
12,Cc1cc(C)c(NC(=O)N(Cc2ccc3c(c2)Cc2ccccc2-3)C2CCCCCC2)c(C)c1,6.01 µM (active)
13,Cn1cc(-c2cnc3ccc4ccc(CS(=O)(=O)NCc5ccccn5)cc4c(=O)c3c2)cn1,inactive
14,COc1ccc(Nc2nnc(-c3ccc(C)c(S(=O)(=O)NCc4nc5ccccc5[nH]4)c3)c3ccccc23)cc1,7.56 µM (active)
15,CCOc1nc2cccc(C(=O)OC(C)OC(=O)OC3CCCCC3)c2n1Cc1ccc(-c2ccccc2-c2nn[nH]n2)cc1 (stereo not given),4.77 µM (active)
16,Fc1ccccc1CNCc1ccc(-c2ccnc3[nH]ccc23)cc1,inactive
17,C=CC(=O)N1CCN(C(=O)c2cc(-c3cc(Cl)ccc3Cl)c(Cl)cc2OC)CC1,inactive
18,FC(F)(F)c1ccc(CNc2ccc(Cc3c[nH]c4ncccc34)cn2)cc1,1.2 µM (active)
19,CNc1nc(-c2ccc3c(N)n[nH]c3c2)cc(N2CC(C(=O)NC3CCCCC3)CCC2C)n1 (stereo not given),2.13 µM (active)
20,Cc1cc2nc(NCCCO)n(CC(=O)c3cc(C(C)(C)C)c(O)c(C(C)(C)C)c3)c2cc1C,13.5 µM (active)

row,Compound,Potency
1,CCC[C@@H](NC(=O)N1C(=O)C(CC)(CC)[C@@H]1Oc1ccc(C(=O)N2CCN(C)CC2)cc1)c1ccc2c(c1)OCO2,3.38 µM (active)
2,CCC(=O)Nc1cccc(Oc2nc(Nc3ccc(N4CCN(C)CC4)cc3OC)ncc2Cl)c1,6.74 µM (active)
3,CCCc1c(C(C)C)nc(C(C)C)c([C@@H](C)O)c1-c1ccc(F)cc1O,4.77 µM (active)
4,COc1ccc(CNC(=O)Nc2ncc([N+](=O)[O-])s2)cc1,7.56 µM (active)
5,O=C(NCc1ccc(Oc2ccccc2)cc1)c1nc(-c2cc(Br)c(O)c(Br)c2)no1,0.849 µM (active)
6,COc1cccc(NC[C@@H](O)Cn2c3ccc(Br)cc3c3cc(Br)ccc32)c1,inactive
7,Cc1ccccc1C(=O)Nc1ccc(C(=O)N2CCC[C@@H](O)c3cc(Cl)ccc32)c(C)c1,12 µM (active)
8,O=C(Nc1ncc(SCCN2CCCC2)s1)C1(c2ccc(S(=O)(=O)C3CC3)cc2)CC1C1CCCCC1 (stereo not given),19 µM (active)
9,CCN(CC)Cc1cccc(/C=C/c2nc3ccc(F)cc3c(=O)n2-c2ccccc2Cl)n1,19 µM (active)
10,COc1ccc2c(c1)C[C@H](C(=O)Nc1ccc(-c3cn[nH]c3)cc1OCCN(C)C)CO2,4.25 µM (active)
11,C=CC(=O)Nc1cccc(Nc2nc(Nc3ccc(Oc4ccnc(C(=O)NC)c4)cc3)ncc2F)c1,1.51 µM (active)
12,Cc1nccn1CC1CCC2C(C1=O)c1ccccc1N2C (stereo not given),inactive
13,Nc1nc(NCC2CCC(CNS(=O)(=O)c3cccc4ccccc34)CC2)nc2ccccc12 (stereo not given),4.77 µM (active)
14,CC1CCN(C(c2ccc(F)cc2)c2ccc(C(C)C(=O)O)cc2-c2ccc(C(F)(F)F)cc2)CC1 (stereo not given),9.52 µM (active)
15,NC(=Nc1ccc(CCNCc2cccc(Cl)c2)cc1)c1cccs1,12 µM (active)
16,CN(Cc1ccc(C(=O)O)cc1)c1ccc(OCc2c(-c3c(Cl)cccc3Cl)noc2C2CC2)nc1C(F)(F)F,10.7 µM (active)
17,CNc1ccc([N+](=O)[O-])cc1-n1cnc(-c2ccc(C(F)(F)F)cc2)c1,3.01 µM (active)
18,Cc1c(C(=O)NCCCO)cnn1-c1nc(-c2cccc(C(F)(F)F)c2)cs1,2.39 µM (active)
19,CCOC(=O)c1cnn(-c2ccc(NC(=O)C(Cl)=C(Cl)Cl)cc2)c1C(F)(F)F,6.74 µM (active)
20,Cc1[nH]c(/C=C2\C(=O)Nc3ccc(F)cc32)c(C)c1C(=O)NC[C@H](O)CN1CCOCC1,inactive
